# High-throughput results (PubChem BioAssay)
# Shown are actives, neighbours in structure and some others; about 3.2% of the full set was active somewhere.
# CBFb RUNX1 block: inhibitors of human CBF-beta and RUNX1 interaction; AlphaScreen CBFb-His/RUNX1-biotin binding, biochemical; 230,000 tested, under 10 active; AID 1477; Potency, µM (doses to about 59.8 µM), for the others: at the highest dose activity, negative = inhibition, hits mostly inhibitors; Q01196+Q13951; also: % of control where 0% means no effect
# Target sequence (Q01196 whole entry, looked up): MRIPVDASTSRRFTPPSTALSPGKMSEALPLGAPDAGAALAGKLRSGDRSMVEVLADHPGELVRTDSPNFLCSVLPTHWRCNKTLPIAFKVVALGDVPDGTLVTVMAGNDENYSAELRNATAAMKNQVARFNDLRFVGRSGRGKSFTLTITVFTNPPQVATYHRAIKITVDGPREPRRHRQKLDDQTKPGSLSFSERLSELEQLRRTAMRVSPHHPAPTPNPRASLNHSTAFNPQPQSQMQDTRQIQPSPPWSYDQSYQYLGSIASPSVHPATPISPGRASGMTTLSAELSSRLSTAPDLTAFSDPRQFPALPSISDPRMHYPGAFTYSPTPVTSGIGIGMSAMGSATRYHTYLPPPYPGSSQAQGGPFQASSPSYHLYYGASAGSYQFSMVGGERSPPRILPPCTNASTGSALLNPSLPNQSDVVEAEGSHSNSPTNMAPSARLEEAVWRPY
# Target sequence (Q13951 whole entry, looked up): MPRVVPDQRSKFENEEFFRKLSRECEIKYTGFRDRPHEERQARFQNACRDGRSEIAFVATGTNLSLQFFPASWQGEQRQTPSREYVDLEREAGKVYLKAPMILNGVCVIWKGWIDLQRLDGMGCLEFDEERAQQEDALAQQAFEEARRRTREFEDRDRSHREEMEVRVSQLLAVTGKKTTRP
#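 AlphaScreen proximity signal reports loss of binding between His-tagged CBF-beta and biotin-labelled RUNX1, each at 30 nM. Proteins are pre-associated for 20 minutes, compounds added for 15 minutes, then beads for 90 minutes, all at ambient temperature.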
# Tau fluor counter: counter-screen for tau fibril formation inhibitors. AID 1463. tau K18 P301L Alexa594 fluorescence, heparin fibrillization. Potency, µM (top dose mostly 57.7 µM), inactives show at the top dose activity change, negative = decrease. hit rate 0.93% among 280,000; also: potency is read from the fitted curve at half-maximal effect; % is scaled to controls: 0 for no effect and ±100 for the full control effect; nearly all actives have a fitted effect of over 55% in size
#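 Human tau K18 P301L (15 uM unlabeled, 0.24 uM Alexa 594-labeled) in 100 mM sodium acetate pH 7 with 20 uM heparin, 6 hr at 37 C. ThT 30 uM added, 1 hr ambient; Alexa 594 FP and total fluorescence read at 555/632 nm.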
# Tau fibril FP: blocks human tau fibril formation measured by polarization; P10636; Potency, µM (titrated, usually from 57.7 µM), for inactives: at the top dose activity, negative = inhibition, usual class: inhibitors; K18 P301L tau heparin fibrillization, Alexa594 FP, 6 h; hit rate 0.39% among 280,000; also: potency is read from the fitted curve at half-maximal effect; % is scaled to controls: 0 for no effect and ±100 for the full control effect; nearly all actives have a fitted effect of over 55% in size
# Target sequence (P10636 561-689 P618L limits assumed): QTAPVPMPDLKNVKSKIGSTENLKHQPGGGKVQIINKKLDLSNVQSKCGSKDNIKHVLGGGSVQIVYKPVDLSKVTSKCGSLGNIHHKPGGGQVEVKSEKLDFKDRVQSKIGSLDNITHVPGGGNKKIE
#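 Human tau K18 […] P301L fragment, 15 uM unlabeled plus 0.24 uM Alexa 594-labeled tau (final), with compound and 20 uM heparin in 100 mM sodium acetate pH 7; 6 hr at 37 C, then Alexa 594 FP read.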
# JMJD2E inh: JMJD2E (human) inhibition; Potency, µM (series often up to 57.1 µM), without a hit: at the highest dose activity change, negative = inhibition, actives largely listed as inhibitors; AID 2147; hit rate 1.6% among 230,000; JMJD2E catalytic domain, FDH-coupled NADH fluorescence (FDH is formaldehyde dehydrogenase);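 also: potency is read from the fitted curve at half-maximal effect; 0% = wells with enzyme and -100% = buffer wells without enzyme; nearly all actives have a fitted effect of over 50% in size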
# LMNA splice mod: LMNA splicing modulation; HeLa LMNA splicing GFP/RFP minigene ratio, 48 h; Potency, µM (doses to about 46.1 µM), without a hit: at the top dose ratio change, negative = inhibition, actives largely listed as inhibitors; hit rate 0.01% among 200,000; AID 1487; active = well fitted inhibition curve with a large enough effect in the signal ratio, with a control signal flat, not every such curve was filed as active; inconclusive = small, poorly fitted or top-dose-only effect, or effect the other way, or a change in a side signal; the % refers to the signal ratio; also: potency is read from the fitted curve at half-maximal effect; % is scaled to controls: 0 for no effect and ±100 for the full control effect
#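 S3 HeLa cells stably expressing lamin A-EGFP splicing minigene plus DsRed2, 600 cells/well, 48 h compound exposure at 37C. Laser-scanning cytometry; analysed as GFP (500-530 nm)/RFP (575-640 nm) total intensity ratio; 0.5% DMSO vehicle.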
# Tau ThT inhib: blocks human tau fibril formation measured by thioflavin T. P10636. recombinant tau K18 P301L (four-repeat tau fragment), heparin-induced fibrillization, ThT fluorescence. Potency, µM (titrated, usually from 57.4 µM), inactives show at the highest dose activity, negative = inhibition, usual class: inhibitors. hit rate 2.1% among 270,000. AID 1460; also: potency is read from the fitted curve at half-maximal effect; % is scaled to controls: 0 for no effect and ±100 for the full control effect; nearly all actives have a fitted effect of over 55% in size
#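 In this qHTS, human K18 P301L tau is incubated with compound and heparin for 6 hr at 37 C, and Thioflavin T fluorescence then reports fibril load.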
# The depositor's hits bear a star; ? = inconclusive; · = not tested or not shown; [ ] = remark or other dose. Unless noted, calls follow the shape of the dose curve; as a rule, active = well fitted curve in the direction sought with a large enough effect; inconclusive = small, poorly fitted or top-dose-only effect, or another doubt; inactive = no such curve, though single readings can be large; an effect the other way counts as inactive or inconclusive.
SMILES,CBFb RUNX1 block,Tau fluor counter,Tau fibril FP,JMJD2E inh,LMNA splice mod,Tau ThT inhib
Cc1ccc(N2C(=O)c3cccc4cccc(c34)C2=O)cc1,0.9%,-12.6%,3.5%,7.4%,·,-4.7%
CC(=O)Nc1sc(N/N=C\c2ccccc2Cl)nc1-c1cccs1,-4.2%,3.6%,1.0%,-10.2%,?,9.9%
CCOc1ccc(NC(=S)N(CCc2c(C)[nH]c3ccccc23)Cc2ccco2)cc1,2.7%[2.36 µM],12.6µM*[quencher],?,10.6%,?,?
Cc1ccc(-n2nnnc2-c2ccccc2)cc1,7.8%,-6.1%,4.0%,4.0%,·,-3.2%
CC(C)Oc1cc(NC(=O)CSCC(=O)Nc2cccc(C(F)(F)F)c2)c(Cl)cc1Cl,7.3%,?,35.5µM*,-8.6%,?,-12.2%
Nc1ccc2c(c1)C(=O)c1ccccc1C2=O,-14.9%[21.7 µM],·,·,·,·,·
CC1(C)CC(=O)C2=C(C1)N(c1cccnc1)C(N)=C(C#N)C2c1cccs1 (centres undefined),1.4%,-19.6%,?,-2.5%,?,20µM*
COc1ccc(C(=O)Nc2ccccc2C(=O)OCc2cc(=O)n3nc(C4CC4)sc3n2)cc1,·,-8.2%,-12.6%,·,-4.1%[46 µM],-4.9%
CCOC(=O)c1c(N)ssc1=S,2.7%,-26.8%,11.2µM*,-11.7%,-1.5%,7.94µM*
Cc1ccc(C)c(Nc2nc(N)c3ccccc3n2)c1,4.3%,-4.2%,2.6%,-13.8%,1.7%[46 µM],-1.2%
O=C(O)c1ccc(NCCc2ccc(Cl)cc2)c([N+](=O)[O-])c1,-20.7%,-15.6%,-1.1%,0.7%,·,5.62µM*
Cc1ccc(O)c(N)c1,-1.0%[21.7 µM],·,·,·,·,·
Cc1ccc(Nc2nc(-c3sc(NC(=O)c4ccc([N+](=O)[O-])cc4)nc3C)cs2)cc1,-17.0%,?,3.7%,6.5%,11.1%,3.16µM*
Cc1ccccc1-c1cc2nccc(-c3cc(Cl)ccc3O)n2n1,·,4.2%,2.1%,·,·,8.6%
Cc1ccc(SCC(=O)Nc2ccc(-c3nnc(-c4ccco4)o3)cc2)cc1,4.5%,-20.8%,?,?,12.7%,?
COc1ccc(CCNC(=O)c2ccc3nc(-c4ccco4)c(-c4ccco4)nc3c2)cc1OC,·,12.6µM*[quencher],?,12.6µM*,11.0%,6.31µM*
CC(C)c1ccc(CNC(=O)c2ccc(N3CCCC3)c(NC(=O)NCc3ccc(F)cc3)c2)cc1,·,-15.7%,8.5%,·,-4.1%[46 µM],0.7%
COc1ccc(-n2c(C)cc(/C=C/c3nc(O)c([N+](=O)[O-])c(=O)[nH]3)c2C)cc1,-28.6%,-6.9%,1.7%,3.4%,?,15.8µM*
COc1ccc(Sc2ccc(/C=C3\C(=O)NN(c4ccccc4)C3=O)o2)cc1,?,?,?,-11.8%,6.7%,10µM*
O=C(COc1ncnc2ccc(Br)cc12)Nc1ccc(N2CCOCC2)cc1,-12.6%,-24.3%,13.3%,-0.8%,-5.7%,-18.6%
CCOC(=O)Cn1c(=O)n(-c2cccc(Cl)c2)c2nc(-c3ccccc3Cl)nc(C(N)=O)c21,·,-20.1%,-6.3%,·,-10.2%[46 µM],-11.1%
O=C(/C=C/c1ccccc1)c1cc(Br)ccc(=O)c1O,-29.1%,?,?,12.6µM*,?,14.1µM*
COc1ccc(Cl)cc1NC(=O)c1c(NCc2sccc2C)sc2c1CCCC2,·,?,?,·,2.8%[46 µM],3.98µM*
Cc1ccc(Nc2c(-c3ccc(C)cc3)nc3c(C)cccn23)cc1,·,?,3.1%,·,·,?
Cc1cc(O)c(-c2cc(O)c(C)cc2O)cc1O,-14.5%,?,14.1µM*,?,·,7.94µM*
SMILES,CBFb RUNX1 block,Tau fluor counter,Tau fibril FP,JMJD2E inh,LMNA splice mod,Tau ThT inhib
COc1ccccc1Nc1nc(NCc2ccco2)c2ccccc2n1,-0.3%,22.4µM*[quencher],?,?,·,?
O=C(/C=C/c1ccc(O)c(O)c1)O[C@H]1C[C@@](O)(C(=O)O)CC(O)C1O (some centres undefined),0.4%,-11.9%,-8.0%,15.8µM*,·,-12.6%
Cc1ccc(S(=O)(=O)O/N=C2\CCCc3ccccc32)cc1,3.9%,-9.1%,-0.1%,-4.1%,15.6%,-15.2%
COc1cc(/C=N/NC(=O)c2ccc(CN3C(=O)c4cccc5cccc3c45)cc2)cc(OC)c1O,27.5%,?,?,22.4µM*,·,?
O=C(Nc1cccc(Cl)c1)c1c(NC(=O)C(F)(F)F)sc2c1CCCC2,·,?,?,·,·,10µM*
Cc1cc(O)c(C(C)C)cc1N=Cc1cc([N+](=O)[O-])ccc1O,8.9%,?,7.08µM*,14.1%,-30.0%[46 µM],3.55µM*
O=[N+]([O-])c1ccc(NC2CCN(Cc3ccccc3)CC2)c([N+](=O)[O-])c1,-26.2%,-25.9%,1.7%,8.5%,·,?
CC(C)CC1C(C#N)=C(N)Oc2n[nH]c(-c3cccs3)c21 (centres undefined),-0.4%,?,-2.4%,?,-5.6%,?
Cn1c(=O)n(Cc2ccccc2Cl)c(=O)c2c1nc1n2CCN1c1ccccc1,·,-11.9%,0.5%,·,-11.5%[46 µM],-5.9%
N#CC(=C=[N-])C1=C(C#N)C(c2ccccc2F)C([n+]2ccccc2)C(O)(C2CC2)N1 (centres undefined),2.3%,-25.2%,-1.1%,?,?,?
O=C(NCc1cccnc1)c1nn(-c2ccc(Cl)cc2)nc1CO,·,0.9%,5.0%,·,·,7.2%
Clc1ccc(-c2csc(N/N=C/c3ccc4c(c3)OCO4)n2)cc1,-9.3%,11.2µM*[quencher],-2.4%,?,-10.4%,8.91µM*
CN1CCc2cccc3c2C1Cc1ccc(O)c(O)c1-3 (centres undefined),-6.1%,28.2µM*[quencher],31.6µM*,?,?,17.8µM*
Cc1[nH]nc(Nc2ccc(C(C)C)cc2)c1[N+](=O)[O-],3.1%,?,-0.9%,10.0%,·,12.6µM*
COc1ccc(N2Nc3n[nH]c(N)c3N2)cc1,?,?,12.1%,?,6.5%,8.91µM*
O=C(Cn1c(=O)nc(-c2ccccc2)c2ccccc21)N1CCN(c2ccc(F)cc2)CC1,·,-5.5%,-2.6%,·,2.0%[46 µM],-2.7%
N#Cc1c(N)sc(=S)c2c1CCCC2,-18.9%,?,-2.9%,3.9%,18.1%,14.1µM*
Fc1ccc(-c2nc3cnccn3c2NC2CCCC2)cc1,-2.8%,-8.1%,-5.9%[2.34 µM],-6.8%,?,-6.8%
O=[N+]([O-])c1ccc(O)c(-c2nc(-c3ccccc3)c(-c3cccs3)[nH]2)c1,-3.5%,11.2µM*[quencher],-19.9%,-1.1%,18.1%[0.0737 µM],20µM*
